# Molecular target: HLA-C*04:01
# Assay: thermal melting temperature (Tm) of peptide-HLA complex; higher = more thermostable pHLA complex
# Description: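 Endogenous HLA-C*04:01 ligands were detected in the thermostability assays of both the C1R-A*02:01 and C1R-B*07:02 lines. Lysates were heated 10 min at 37-73 °C and pHLA immunoprecipitated with W6/32. Peptides were quantified by DIA-MS and Tm was taken from a logistic sigmoid fit.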
Sequence,thermal melting temperature (C1R-A*02:01),thermal melting temperature (C1R-B*07:02)
LWDSAVSHF,55.1 °C,55.6 °C
VTDPRVVDL,53.8 °C,52.7 °C
YFDPANGKF,57.6 °C,57.5 °C
IWDETPLYF,50.8 °C,51.8 °C
FYDERIVVV,63.9 °C,62.3 °C
VFDVLDGEEM,53.4 °C,60.9 °C
IFSEKPVFV,60 °C,57 °C
FYDVQFKEL,53.1 °C,52.5 °C
SFDDTNEKF,49.8 °C,48.2 °C
TYEGKPIFL,52.9 °C,51.5 °C
VFDEAVRV,52.4 °C,50.6 °C
VWDLFPEADKV,54.5 °C,52.4 °C
VIDEPVRL,50 °C,50.3 °C
NPDDVFREF,61.2 °C,62.7 °C
VLDDKLVFV,61.8 °C,48.9 °C
IYDPNLAFL,58.9 °C,56 °C
VFDEAIRAV,61.2 °C,61.5 °C
FFDEVVKQM,58.8 °C,60.5 °C
FWDDAVKEV,46.6 °C,48.3 °C
LFHPSNVEM,46 °C,46.4 °C
QFDNYGEEF,50.8 °C,55.5 °C
AWDIAIATM,50.9 °C,49.6 °C
HFDPEVYL,54.6 °C,53.2 °C
FFEVSPVSF,49.9 °C,46.6 °C

# Source: the supplement of paper PMC7726561
